For 20 molecules, activity, negative = inhibition, Potency and outcome results are on record in PubChem BioAssay (NCATS).

Unmarked numbers belong to inactive results. Inconclusive results are not listed. Activity calls are given as the source filed them. Unless noted, calls follow the shape of the dose curve; as a rule, active = well fitted curve in either direction with a large enough effect (not every such curve was filed as active); inconclusive = small, poorly fitted or top-dose-only effect, or another doubt; inactive = flat fitted curve, though single readings scatter.

Assay [1] in a line: Stat Signaling Pathway (AID 446).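 Also: ME-180 cervical cancer cells given 40 pM IL-6 alongside compound; SIE-controlled beta-lactamase reporter measured as 460/530 nm FRET emission ratio; % is scaled to controls: 0 for no effect and ±100 for the full control effect.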 The conditions noted are these: ME-180 (cervical carcinoma) SIE beta-lactamase reporter, IL-6 stimulated, 5 h; at 17.2 µM (top of the series) unless noted. The method, boiled down:
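Emission at 460 and 530 nm (excitation 405 nm) reports SIE-controlled beta-lactamase in ME-180 cells. Cells received compound with 40 pM IL-6 for 5 hrs at 37 C; data scaled between 300 pM IL-6 and 125 nM JAK-inhibitor controls.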

Assay [2] addresses Glucocorticoid receptor (Homo sapiens) (UniProt P04150). Description: GR-GFP Redistribution (AID 450;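 active = compounds whose dose series gives a full or clear partial fitted curve of increased nuclear translocation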; also: potency is read from the fitted curve at half-maximal effect).
For assay [3] the target is unchanged. As to the kind of experiment: GR-EFC Redistribution (AID 451; calls by dose curve; also: potency is read from the fitted curve at half-maximal effect). To be noted: CHO-K1 GR-EFC translocation, beta-gal luminescence, 2 h. In a few lines:
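CHO-K1 cells stably expressing nuclear-localized β-gal enzyme acceptor and GR fused C-terminally to the enzyme donor fragment; ligand-driven nuclear translocation restores β-gal by complementation. Compounds titrated up to 46 uM final, 2 h at 37 °C; luminescence read.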

In assay [4] the target is 3',5'-cyclic-AMP phosphodiesterase 4B (Homo sapiens) (UniProt Q07343). Description: qHTS Assay for Inhibitors of PDE-IV (AID 607; active = well fitted activation curve with a large enough effect in the main read-out, with a control signal flat, not every such curve was filed as active; also: % of control where 0% means no effect). In a few lines:
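The readout is membrane depolarisation from a cAMP-sensing CNG channel, detected with a potential dye at ex 535/em 590. Cells were HEK293-derived (endogenous PDE-IV) at 1000 cells/well, titrated up to 22.9 uM final.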

Assay [5] addresses Guanine nucleotide-binding protein G(i) subunit alpha-1 (Homo sapiens) (UniProt P63096). Description: qHTS Assay for Inhibitors of RGS12 GoLoco Motif Activity (Green Fluorophore) (AID 879; active = well fitted curve in the direction sought with a large enough effect; an effect the other way counts as inactive or inconclusive;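 also: 0% = labeled peptide with Gαi1 and full inhibition = labeled peptide alone without protein; negative values mean loss of peptide binding seen as reduced polarization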). In a few lines: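 A drop in FITC polarization marked displacement of the FITC-tagged RGS12 GoLoco peptide (10 nM) from Gαi1 (50 nM). Compounds were incubated 10 min at room temperature in Tris pH 7.5 buffer containing 150 mM NaCl, 0.1 mM GDP and 0.05% NP40; unlabeled peptide titration served as control.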
In general terms: qHTS replaces the single test concentration by a dilution series.

Assay [6] in a line: qHTS Assay for Identification of Small Molecule Antagonists for Thrombopoietin (TPO) Signaling Pathway (AID 918; active = well fitted curve in the direction sought with a large enough effect; an effect the other way counts as inactive or inconclusive; also: potency is read from the fitted curve at half-maximal effect; nearly all actives have a fitted effect of over 60% in size). The conditions noted are these: TPO-dependent cell signaling reporter, antagonist mode. The method, boiled down:
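Inhibition read as reduced luciferase luminescence after 24 h at 37 C in IL-3-deprived Ba/F3 cells carrying human TPO receptor and GPIIb-promoter reporter, stimulated with 26 pM TPO (final, its EC50) alongside compound.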

The target in assay [7] is Pyruvate kinase (Leishmania mexicana) (UniProt Q27686). As to the kind of experiment: qHTS Validation Assay for Inhibitors of Leishmania Mexicana Pyruvate Kinase (AID 945; active = well fitted curve in the direction sought with a large enough effect; an effect the other way counts as inactive or inconclusive;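 also: 0% = DMSO only neutral control wells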). In a few lines:
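Read-out: luminescence from PKLight stop/detection reagent, data normalized to DMSO. Reaction: 0.2 nM E451W LmPYK, 0.5 mM PEP, 0.1 mM ADP, pH 7.2, 1 h room temperature.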

The target in assay [8] is Pyruvate kinase PKM (Homo sapiens) (UniProt P14618). As to the kind of experiment: qHTS Assay for Activators of Human Muscle Pyruvate Kinase (AID 954; active = well fitted curve in the direction sought with a large enough effect, not every such curve was filed as active;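 also: 0% = uninhibited enzyme and -100% = no enzyme or full thiadiazolimine inhibition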). The method, boiled down: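 PKM2, human, >95% pure, 0.1 nM; PEP 0.5 mM (Km), ADP 0.1 mM; 50 mM imidazole pH 7.2, 50 mM KCl, 0.01% Tween 20, 0.05% BSA; 1 h RT; luciferase luminescence readout.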
Assay [9] concerns the target Alpha-galactosidase A (Homo sapiens) (UniProt P06280). Description: Counterscreen for Glucocerebrosidase Inhibitors: qHTS Assay for Human alpha-Galactosidase at pH 4.5 (AID 992; active = well fitted curve in the direction sought with a large enough effect; an effect the other way counts as inactive or inconclusive; also: 0% is about no effect). The method, boiled down:
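Fluorogenic 4-MU alpha-D-galactoside (80 uM) hydrolysis, 2 nM enzyme, pH 4.5 citrate buffer + 0.005% Tween-20; 20 min RT; NaOH/glycine pH 10 stop; Ex365/Em440. Compounds titrated 0.7 nM–77 uM; Hill-equation AC50.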

For assay [10], the target named is alpha-glucosidase (Oryza sativa, rice) (UniProt Q653V4). Description: Counterscreen for Glucocerebrosidase Inhibitors: qHTS Assay for Rice alpha-Glucosidase at pH 5.0 (AID 997; active = well fitted curve in the direction sought with a large enough effect; an effect the other way counts as inactive or inconclusive;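 also: 0% = full activity with enzyme and -100% = basal without enzyme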). In a few lines: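 Endpoint fluorogenic assay at pH 5.0: compounds (0.7 nM to 77 uM) titrated against 4 nM rice enzyme and 400 uM 4-MU-alpha-glucoside for 20 min at room temperature; NaOH/glycine stop, read ex 365/em 440 nm, Hill-fitted AC50.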
(In general: Counterscreens check selectivity or assay interference.)

A short description of assay [11]: qHTS Assay for Identification of Small Molecule Antagonists for NFkB Signaling Pathway (AID 895; active = well fitted inhibition curve with a large enough effect in the signal ratio, with a control signal flat, not every such curve was filed as active; the % refers to the signal ratio; also: potency is read from the fitted curve at half-maximal effect). In a few lines:
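NFkB-bla ME-180 cervical carcinoma cells with beta-lactamase reporter under NFkB response element; compounds added, then TNF alpha at 10 pM final (EC50), 5 h at 37 C. LiveBLAzer substrate 2 h, room temperature; emission 460/530 nm at 405 nm excitation.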

The target of assay [12] is Muscarinic acetylcholine receptor M1 (Rattus norvegicus) (UniProt P08482). As to the kind of experiment: qHTS Assay for Antagonists of Acetylcholine Muscarinic M1 Receptor: Kinetic Measurement of Intracellular Calcium Response (AID 943; active = well fitted curve in the direction sought with a large enough effect; an effect the other way counts as inactive or inconclusive;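 also: Fluo-4 calcium signal as peak divided by basal fluorescence over 4 min; nearly all actives have a fitted effect of over 75% in size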). In a few lines: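 Antagonism measured as reduction of carbachol-evoked (EC80, 100 nM final) calcium flux in rat M1-CHO cells after 10 min compound exposure. Fluo-4 signal read kinetically; ratio of maximal to basal fluorescence.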
Sequence of Muscarinic acetylcholine receptor M1 (Rattus norvegicus) (P08482 whole entry, looked up): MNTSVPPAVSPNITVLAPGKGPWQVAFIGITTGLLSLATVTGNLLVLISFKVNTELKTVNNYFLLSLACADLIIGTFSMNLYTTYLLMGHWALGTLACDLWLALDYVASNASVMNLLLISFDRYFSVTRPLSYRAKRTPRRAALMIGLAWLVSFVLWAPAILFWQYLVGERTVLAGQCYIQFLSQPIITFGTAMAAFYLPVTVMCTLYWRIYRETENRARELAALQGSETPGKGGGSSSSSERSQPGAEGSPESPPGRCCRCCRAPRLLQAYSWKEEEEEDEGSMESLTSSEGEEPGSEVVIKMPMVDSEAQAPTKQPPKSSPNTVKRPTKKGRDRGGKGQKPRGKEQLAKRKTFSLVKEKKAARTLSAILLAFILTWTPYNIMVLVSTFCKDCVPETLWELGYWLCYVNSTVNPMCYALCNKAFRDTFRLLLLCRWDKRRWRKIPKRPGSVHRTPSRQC

Sequence of Glucocorticoid receptor (Homo sapiens) (P04150 whole entry, looked up): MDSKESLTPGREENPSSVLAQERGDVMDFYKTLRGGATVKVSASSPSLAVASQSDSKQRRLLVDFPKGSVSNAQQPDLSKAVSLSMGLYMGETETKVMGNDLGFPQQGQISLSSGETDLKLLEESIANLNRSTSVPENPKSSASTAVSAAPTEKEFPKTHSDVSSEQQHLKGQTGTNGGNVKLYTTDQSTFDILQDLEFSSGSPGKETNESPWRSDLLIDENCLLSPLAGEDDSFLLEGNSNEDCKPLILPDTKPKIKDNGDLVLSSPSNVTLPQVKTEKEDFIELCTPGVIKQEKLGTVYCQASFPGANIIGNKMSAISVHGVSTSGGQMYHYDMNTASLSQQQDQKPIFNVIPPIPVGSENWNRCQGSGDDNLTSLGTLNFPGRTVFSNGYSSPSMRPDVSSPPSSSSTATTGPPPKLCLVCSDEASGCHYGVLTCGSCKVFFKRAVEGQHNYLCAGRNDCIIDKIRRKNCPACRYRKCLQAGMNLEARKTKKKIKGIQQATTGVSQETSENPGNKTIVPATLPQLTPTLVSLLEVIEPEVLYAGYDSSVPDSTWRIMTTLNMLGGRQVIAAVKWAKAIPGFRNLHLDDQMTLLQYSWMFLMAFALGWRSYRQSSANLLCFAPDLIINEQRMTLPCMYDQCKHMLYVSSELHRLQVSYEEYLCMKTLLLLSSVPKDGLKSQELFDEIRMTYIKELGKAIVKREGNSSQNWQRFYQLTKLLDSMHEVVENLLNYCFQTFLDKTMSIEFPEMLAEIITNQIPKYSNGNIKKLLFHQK
Sequence of 3',5'-cyclic-AMP phosphodiesterase 4B (Homo sapiens) (Q07343 whole entry, looked up): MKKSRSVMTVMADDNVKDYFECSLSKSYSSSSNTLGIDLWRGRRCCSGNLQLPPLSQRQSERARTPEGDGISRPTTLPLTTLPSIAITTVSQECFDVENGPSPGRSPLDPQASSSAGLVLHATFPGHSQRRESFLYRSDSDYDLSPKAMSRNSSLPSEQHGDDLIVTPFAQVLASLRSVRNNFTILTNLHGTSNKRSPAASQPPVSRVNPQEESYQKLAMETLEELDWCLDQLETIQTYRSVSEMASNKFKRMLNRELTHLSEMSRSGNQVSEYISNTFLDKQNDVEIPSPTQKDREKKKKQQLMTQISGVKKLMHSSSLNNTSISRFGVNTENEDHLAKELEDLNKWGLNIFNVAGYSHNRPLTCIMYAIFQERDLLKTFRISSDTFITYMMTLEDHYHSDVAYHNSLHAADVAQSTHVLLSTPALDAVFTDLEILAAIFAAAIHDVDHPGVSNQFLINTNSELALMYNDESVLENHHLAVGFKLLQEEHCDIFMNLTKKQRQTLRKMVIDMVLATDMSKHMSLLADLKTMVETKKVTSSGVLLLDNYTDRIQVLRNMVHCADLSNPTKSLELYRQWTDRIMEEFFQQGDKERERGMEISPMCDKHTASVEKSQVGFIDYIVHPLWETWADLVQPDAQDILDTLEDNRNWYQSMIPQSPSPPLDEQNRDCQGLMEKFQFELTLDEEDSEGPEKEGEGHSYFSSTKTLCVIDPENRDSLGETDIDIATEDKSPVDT
Sequence of Pyruvate kinase (Leishmania mexicana) (Q27686 2-499 E452W): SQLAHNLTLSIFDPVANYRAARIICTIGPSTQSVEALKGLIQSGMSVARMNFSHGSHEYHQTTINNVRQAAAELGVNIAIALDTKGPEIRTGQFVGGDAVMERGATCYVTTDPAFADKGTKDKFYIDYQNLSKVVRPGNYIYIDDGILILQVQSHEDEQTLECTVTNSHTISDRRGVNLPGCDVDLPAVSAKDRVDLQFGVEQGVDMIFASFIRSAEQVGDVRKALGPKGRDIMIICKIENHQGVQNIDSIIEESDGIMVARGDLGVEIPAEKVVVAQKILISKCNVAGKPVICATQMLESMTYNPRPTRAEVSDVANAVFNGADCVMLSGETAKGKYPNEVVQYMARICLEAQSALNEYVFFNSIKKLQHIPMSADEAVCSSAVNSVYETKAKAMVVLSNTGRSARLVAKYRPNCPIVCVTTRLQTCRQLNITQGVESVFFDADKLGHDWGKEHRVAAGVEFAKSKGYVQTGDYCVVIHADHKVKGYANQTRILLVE
Sequence of Alpha-galactosidase A (Homo sapiens) (P06280 whole entry, looked up): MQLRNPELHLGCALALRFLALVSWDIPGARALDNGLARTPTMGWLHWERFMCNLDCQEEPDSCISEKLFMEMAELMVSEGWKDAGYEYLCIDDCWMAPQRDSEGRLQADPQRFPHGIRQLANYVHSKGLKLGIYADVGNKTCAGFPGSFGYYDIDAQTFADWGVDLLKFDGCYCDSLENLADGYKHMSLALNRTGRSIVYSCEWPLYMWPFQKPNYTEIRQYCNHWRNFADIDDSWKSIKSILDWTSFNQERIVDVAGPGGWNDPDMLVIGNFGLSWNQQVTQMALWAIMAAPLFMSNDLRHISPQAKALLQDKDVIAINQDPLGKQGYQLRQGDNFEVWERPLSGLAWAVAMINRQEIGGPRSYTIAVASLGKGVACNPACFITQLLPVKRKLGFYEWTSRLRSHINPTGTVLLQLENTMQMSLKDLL
Sequence of Pyruvate kinase PKM (Homo sapiens) (P14618 whole entry, looked up): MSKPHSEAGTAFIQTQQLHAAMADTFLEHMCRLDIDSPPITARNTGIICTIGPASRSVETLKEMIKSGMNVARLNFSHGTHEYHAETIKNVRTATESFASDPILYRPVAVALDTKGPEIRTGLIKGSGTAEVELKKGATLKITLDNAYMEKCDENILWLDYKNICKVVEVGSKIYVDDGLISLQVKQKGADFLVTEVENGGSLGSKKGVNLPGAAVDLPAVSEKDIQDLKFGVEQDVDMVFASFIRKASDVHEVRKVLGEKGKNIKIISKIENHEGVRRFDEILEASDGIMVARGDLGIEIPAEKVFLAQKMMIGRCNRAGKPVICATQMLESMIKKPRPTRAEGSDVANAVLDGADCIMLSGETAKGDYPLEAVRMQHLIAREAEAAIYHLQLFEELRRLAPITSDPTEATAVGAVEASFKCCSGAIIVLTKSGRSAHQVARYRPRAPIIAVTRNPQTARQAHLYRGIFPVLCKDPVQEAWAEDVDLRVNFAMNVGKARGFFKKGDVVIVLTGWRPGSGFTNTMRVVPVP
Sequence of Guanine nucleotide-binding protein G(i) subunit alpha-1 (Homo sapiens) (P63096 whole entry, looked up): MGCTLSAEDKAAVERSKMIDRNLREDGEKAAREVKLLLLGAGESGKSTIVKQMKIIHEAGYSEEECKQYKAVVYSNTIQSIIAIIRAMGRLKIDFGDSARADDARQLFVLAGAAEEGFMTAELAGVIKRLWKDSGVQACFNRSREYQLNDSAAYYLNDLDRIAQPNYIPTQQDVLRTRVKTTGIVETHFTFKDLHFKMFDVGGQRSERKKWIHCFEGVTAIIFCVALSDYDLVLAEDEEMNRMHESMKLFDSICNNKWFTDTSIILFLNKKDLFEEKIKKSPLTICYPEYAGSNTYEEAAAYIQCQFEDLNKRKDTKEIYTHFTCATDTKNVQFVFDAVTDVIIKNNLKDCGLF

In the case of `C=CCOc1nc(-c2ccncc2)nc2ccccc12`, the activity, negative = inhibition in assay [1] was 12.7%. Further, the Potency in [2] was more than 20.6 µM.
The corresponding values for `O=C(CCN1CCCC1Cc1ccccc1)c1ccc2c(c1)OCCO2` (configuration not stated) are 14.7% and more than 20.6 µM.
Take `Cc1c(C)c2c(c(C)c1O)CC[C@@](C)(CN1CCN(c3cc(N4CCCC4)nc(N4CCCC4)n3)CC1)O2`: the activity, negative = inhibition in [1] was 19.8% [at 38 µM]. For the same molecule, the figures for the Potency in [2], in assay [3] and in assay [6] were more than 46 µM, more than 46 µM and 10 µM (active), respectively. Moreover, the Potency entry in assay [4] and in assay [7] was “inactive” each time. The result in assay [5], in assay [8], in assay [9] and in assay [10] was inactive.
For `COc1ccc(C2C=C(c3ccc(C)cc3)Nc3ncnn32)cc1` (configuration not stated), the activity, negative = inhibition in assay [1] was -14.5%. The Potency in assay [2] is more than 20.6 µM.
In the same order, the values of `COC(=O)c1ccccc1NC=C1C(=O)OC2(CCCCC2)OC1=O` are 2.6% and more than 20.6 µM.
The corresponding values for `N#Cc1nc(COc2ccc(Br)cc2)oc1N1CCCC1` are 3.52% and more than 20.6 µM.
The corresponding values for `Fc1ccc2[nH]c3c(N4CCN(c5ccccc5)CC4)ncnc3c2c1` are -93.2% (active) and more than 20.6 µM.
For `N=c1c2c(-c3ccccc3)c(-c3ccccc3)n(Cc3ccccc3)c2ncn1CCCn1ccnc1`, the activity, negative = inhibition in [1] is 9.95%. The Potency in assay [2] was more than 20.6 µM.
In the same order, the values of `N#CC1=C(N)NC(SCc2ccc(F)cc2)=C(C#N)C12CCCCC2` are -24.1% and more than 20.6 µM.
In the same order, the values of `N#CCSc1nc2c(c(=O)n1Cc1ccco1)C1(CCCC1)Cc1ccccc1-2` are -1.5% and more than 20.6 µM.
The corresponding values for `CCOC(=O)c1[nH]c2cc3c(cc2c1NC(=O)CN1CCCCC1C)OCO3` (configuration not stated) are -10.3% and more than 20.6 µM.
With `Cc1nc(SCC(=O)c2ccccc2)c(C#N)c(-c2ccco2)c1C(=O)NCc1ccco1`, the activity, negative = inhibition in assay [1] was -21.3%. In addition, the Potency in [2] is more than 20.6 µM.
The corresponding values for `COc1cc(C(=O)OCCN2CCCCC2)ccc1O` are 4.68% and more than 20.6 µM.
The corresponding values for `COc1cccc(-c2nnc3sc(C4CCCCC4)nn23)c1` are -91.1% (active) and more than 20.6 µM.
In the same order, the values of `COc1cccc(-c2nc(N3CCCCC3)c3ccccc3n2)c1O` are -5.07% and more than 20.6 µM.
As to `Cc1ccccc1-n1c(=O)/c(=C\c2ccco2)s/c1=C(/C#N)C(=O)Nc1ccccc1`, the activity, negative = inhibition in assay [1] was -25.9%. Further, the Potency in [2] is more than 20.6 µM.
Take `N#C[C@@H](Cc1ccc(O)c(O)c1)C(=O)N1CCc2ccccc21`: in assay [1], the activity, negative = inhibition is 26% [at 38 µM]. The Potency in assay [2] is more than 46 µM; in assay [3], more than 46 µM; in [11], 10 µM (active). Also, the Potency result in [4], in assay [12] and in assay [7] was “inactive” in each case. In addition, the result in assay [5], in assay [8], in [9] and in assay [10] was inactive.
Regarding `CC1(C)Cc2c(sc3c2C2=NCCN2C=N3)CS1`, the activity, negative = inhibition in assay [1] was 5.3%. In assay [2], the Potency was more than 20.6 µM.
`COc1cc(C2C(C#N)=C(N)Oc3cc(N)ccc32)cc(OC)c1OC` (configuration not stated): the activity, negative = inhibition in assay [1] is -20.2%. Further, the Potency in assay [2] is more than 20.6 µM.
The corresponding values for `CSc1nc2[nH]c3c(c2c2ncnn12)CCCC3` are -26.5% and more than 20.6 µM.
